Compounds with a hit are over-represented: about 3.9% of the library has one in this group of screens.
SUMO Mot1 rescue = yeast Mot1-301 growth rescue at high temperature, primary screen, SUMOylation pathway inhibitor project, S. cerevisiae, ATP luminescence, 38.5C; actives 1% (n = 320,000); AID 2716, 2010; S. cerevisiae Mot1-301 growth rescue; percent above DMSO median, 100 means doubled; growth rescue, % at 18.8 µM;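 active means every valid replicate shows activation above 250% relative to neutral control wells; inactive means the rest, any valid replicate at or below 250%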
ALR inh = inhibitors of human ALR sulfhydryl oxidase, primary screen, biochemical, H2O2 detection, HRP-luminol luminescence, single point. FAD-linked sulfhydryl oxidase ALR (Homo sapiens), P55789. purified ALR, DTT oxidation. inhibition, % (test concentration not listed). actives 3.8% (n = 290,000). AID 485317, 2010;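 active means mean replicate inhibition above about 79%, with every replicate also reaching it, limit read from the data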
Target sequence (P55789 whole entry, looked up): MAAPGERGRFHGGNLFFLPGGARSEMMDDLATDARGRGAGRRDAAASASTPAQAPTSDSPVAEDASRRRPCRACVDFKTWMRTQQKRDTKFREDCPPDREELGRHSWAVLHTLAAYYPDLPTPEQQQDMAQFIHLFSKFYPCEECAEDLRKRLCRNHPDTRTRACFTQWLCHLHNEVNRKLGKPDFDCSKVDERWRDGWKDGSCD
CDK5 inh = inhibitors of human CDK5/p35 kinase, primary screen, biochemical, single concentration | actives 0.01% (n = 330,000) | inhibition, % at 10 µM | Recombinant CDK5/p35, ADP-Glo luminescence, 60 min;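 active means highest replicate inhibition of at least 50% and at least 75% of replicates reaching 50%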
N-glyco inh = increase of ERlucT glycosylation luciferase signal, primary screen, N-linked glycosylation inhibitor project, D54 ERlucT cells, luminescence, set 2; D54 ERlucT glycosylation luciferase reporter, 24 h; percent of 100 nM tunicamycin response; reporter increase, % at 12.5 µM; actives 0.23% (n = 360,000);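 active means mean luciferase reporter signal, scaled so untreated is 0 and the glycosylation-blocking control 100, at or above a set limit in every replicate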;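 further: luciferase carries N-glycosylation sites so blocking glycosylation raises the light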
NSD2 HMT inh = NSD2 histone methyltransferase inhibitors, primary screen, biochemical, AlphaScreen, single concentration, set 2 | Histone-lysine N-methyltransferase NSD2 (Homo sapiens), O96028 | NSD2 peptide methylation, 120 min | inhibition, % at 12.5 µM | actives 0.54% (n = 310,000) | AID 743445, 2014; in the data active means inhibition above about 50%
Casp6 inh = human caspase-6 inhibitors, primary screen, biochemical, VEID-R110 fluorescence, single point, set 2 | P55212 | purified caspase-6, Z-VEID-R110 cleavage fluorescence | inhibition, % at 12.5 µM | actives 0.53% (n = 350,000);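 active means mean inhibition across replicates at least about 35%, with every replicate also reaching that limit, limit read from the data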
Target sequence (P55212 24-179 limits assumed): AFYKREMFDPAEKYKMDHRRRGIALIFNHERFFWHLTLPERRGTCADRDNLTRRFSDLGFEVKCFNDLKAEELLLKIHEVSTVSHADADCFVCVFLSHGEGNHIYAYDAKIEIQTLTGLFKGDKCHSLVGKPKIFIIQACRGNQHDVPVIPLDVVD
Target sequence (P55212 194-293 limits assumed): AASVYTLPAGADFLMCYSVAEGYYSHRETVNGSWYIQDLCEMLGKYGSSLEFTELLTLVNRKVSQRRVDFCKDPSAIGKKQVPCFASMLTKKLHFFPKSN
Mot1 SUMO dose = growth restoration of Mot1-301 yeast on galactose, dose response, SUMO pathway inhibitor project, whole organism, S. cerevisiae, ATP luminescence, cherry-picked samples; S. cerevisiae Mot1-301 galactose growth, 24 h; -100 = growth of slx-deleted rescue strain; growth activity, percent, % at 42 µM; 2,300 tested, under 10 active; shares compounds with SUMO Mot1 rescue;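 active means Signal drops as the depositor expects, and the fitted half-maximal dose is no more than ten times the top valid tested dose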;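 further: more negative values mean stronger growth rescue toward the control strain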
Large screens that a line does not name were inactive (follow-up assays come after a bar, where shown).

Cc1cc(Nc2ccc(Cl)cc2)n2ncnc2n1	none
CCc1nc2ccc(C(=O)N3CCN(CC)CC3)cc2nc1CC	SUMO Mot1 rescue 967.2 | Mot1 SUMO dose inactive
COc1cccc2[nH]c(=O)c(-c3ccccc3)cc12	SUMO Mot1 rescue 453 | Mot1 SUMO dose inactive
N=c1n(CCCOc2ccc(Br)cc2)c2ccccc2n1CC(N)=O	SUMO Mot1 rescue 363.0 | Mot1 SUMO dose inactive
Cn1ccnc1SCC(=O)NC1CCCC1	none (no result: ALR inh)
COc1ccc(NS(=O)(=O)c2ccc(OCC(=O)N3CCOCC3)cc2)cc1Cl	SUMO Mot1 rescue active (no result: NSD2 HMT inh) | Mot1 SUMO dose inactive
COc1cc(C=O)ccc1O	none (no result: SUMO Mot1 rescue, ALR inh, CDK5 inh, NSD2 HMT inh)
COc1ccc(NC(=O)COc2cc(C)cc(C)c2)cc1S(=O)(=O)N1CCCCC1	SUMO Mot1 rescue 530.0 (no result: ALR inh) | Mot1 SUMO dose inactive
Cc1noc(C)c1S(=O)(=O)Nc1cccc2c1O[C@H](CN(C)S(=O)(=O)c1ccccc1)[C@H](C)CN([C@@H](C)CO)C2=O	none (no result: SUMO Mot1 rescue, ALR inh, CDK5 inh, N-glyco inh, NSD2 HMT inh)
CO[C@@H]1CN(C)C(=O)c2cc(NC(C)=O)ccc2OC[C@H](C)N(Cc2nccs2)C[C@@H]1C	none (no result: SUMO Mot1 rescue, ALR inh, CDK5 inh, N-glyco inh, NSD2 HMT inh)
Cc1ccccc1Nc1cc(=O)oc2ccccc12	SUMO Mot1 rescue 370.2 (no result: Casp6 inh) | Mot1 SUMO dose inactive
O=C(C[C@@H]1C=C[C@H](NC(=O)CC2CC2)[C@H](CO)O1)NCc1ccc(-c2ccccc2)cc1	none (no result: SUMO Mot1 rescue, ALR inh, CDK5 inh, N-glyco inh, NSD2 HMT inh)
O=C(NCC1CCCO1)c1nn2c(C(F)(F)F)cc(-c3ccco3)nc2c1Cl (configuration not stated)	none (no result: ALR inh)
O=c1c2ccccc2c2ccccc2c(=O)n1-c1ccccc1	SUMO Mot1 rescue 413 | Mot1 SUMO dose inactive
CC1=C(C)CS(=O)N(S(=O)(=O)c2ccc(Cl)cc2)C1 (configuration not stated)	SUMO Mot1 rescue 724.2, ALR inh 99.3 (no result: NSD2 HMT inh, Casp6 inh) | Mot1 SUMO dose inactive
CC(=Nc1ccccc1)C1=C(O)CC(C)(C)CC1=O	SUMO Mot1 rescue 432.2 | Mot1 SUMO dose inactive
CCC(=O)N1[C@H](CN(C)C(C)=O)[C@H](c2ccc(C3=CCCC3)cc2)[C@@H]1CO	none (no result: SUMO Mot1 rescue, ALR inh, CDK5 inh, N-glyco inh, NSD2 HMT inh)
CN(C)C(CNC(=O)CNC(=O)c1ccc(Br)cc1)c1ccccc1 (configuration not stated)	SUMO Mot1 rescue 598.6 (no result: NSD2 HMT inh) | Mot1 SUMO dose inactive
O=C(NCCc1c[nH]c2ccccc12)C(=O)NCC(c1cccnc1)N1CCN(c2ccccc2)CC1 (configuration not stated)	none (no result: NSD2 HMT inh)
Cc1ccc(NC(=O)CN(C)C(=O)c2cccc(Br)c2)cc1	SUMO Mot1 rescue 694.6 | Mot1 SUMO dose inactive
CCCc1nnc(NC(=O)c2nc(S(=O)(=O)Cc3ccc(C)cc3)ncc2Cl)s1	none
CCC(C)NCCCCOc1cc(C)cc(C(C)C)c1 (configuration not stated)	SUMO Mot1 rescue 401.4 | Mot1 SUMO dose inactive
O=C(Nc1cc(F)ccc1F)N1C[C@H]2[C@@H](c3ccccc31)[C@@H](CO)N2Cc1ccncc1	none (no result: SUMO Mot1 rescue, ALR inh, CDK5 inh, N-glyco inh, NSD2 HMT inh)
CC1=C(C(=O)Nc2ccccc2)C(c2ccccc2[N+](=O)[O-])NC(=O)N1 (configuration not stated)	SUMO Mot1 rescue active | Mot1 SUMO dose inactive
S=C(NCCc1c[nH]c2ccccc12)NC1CC1	SUMO Mot1 rescue 401.0 | Mot1 SUMO dose inactive

Assay outcomes (PubChem)
